Results on four molecules are retold here after PubChem BioAssay.

Values joined by “and” are separate entries in the source; they are usually repeats but may differ in a detail not shown here. Equal values may be shown once. Active and inactive are the calls of the source.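 The calls were made as follows, unless noted: active = z-score of at least 1.8 in each of two replicates, scored against plate mean and spread of sample wells; inactive = the rest.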

The nature of test [1]: stimulators of nuclear beta-catenin in C2C12, primary screen, imaging, WNT3A-conditioned medium, mouse C2C12, NPC library (AID 1117326; in the data active = nuclear beta-catenin stimulation mostly above about 4.2%, no sharp cut-off; inactive = mostly below about 10%). As to conditions: stronger effect = higher value.
Test [2] in a line: stimulators of insulin release from INS-1E, primary screen, cell-based, 5 mM glucose, NPC library (AID 1117329;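 active = compound raises insulin release from rat beta cells at 5 mM glucose, no numeric limit stated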). As to conditions: rat INS-1E insulin secretion, at 10 µM, stronger effect = higher value.
A short description of test [3]: growth inhibition of GSK3B-pretreated HCT116 cells – cell-based, CellTiter-Glo, 0.2 to 20 µM (AID 1117336;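 active = compounds lowering colon cancer cell viability after pretreatment blocking the GSK3B kinase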). As to conditions: HCT116 viability after GSK3B inhibitor, at 20 µM, stronger effect = higher value. A general note: Cellular ATP, detected with luciferase, serves as a proxy for viable cell number.
Test [4] is described as follows: inhibition of endothelial tube formation, primary screen, imaging, VEGF stimulated, CD31 staining, tube area, NPC library (AID 1117340;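 active = compound that reduces growth-factor-driven endothelial tube area in a mixed cell culture, no cutoff stated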). As to conditions: VEGF-stimulated ADSC/ECFC co-culture, at 10 µM, stronger effect = higher value.
The nature of test [5]: glucagon-like peptide 1 release enhancers, primary assay, NCI-H716 cell line, NPC library (AID 1117341;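 active = compound raises GLP1 secretion from the human gut endocrine cells, with no numeric limit stated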). The note with it: NCI-H716 cells, at 10 µM, stronger effect = higher value.
Test [6] is described as follows: HCT116 colon cancer cell growth inhibition, primary screen, CellTiter-Glo luminescence, NPC library (AID 1117342;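 active = compounds that lower survival of HCT116 colon cancer cells in the luminescence readout, no numeric limit stated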). The note with it: at 20 µM (top of the series).
The nature of test [7]: CellTiter-Glo luminescent readout of SW480 viability loss, NPC library primary (AID 1117343;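 active = compounds that lower viability of the colon cancer cells in the luminescence readout, with no numeric limit stated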). The note with it: CellTiter-Glo luminescence; at 20 µM (top of the series).
A short description of test [8]: decreased DLD-1 cellular survival, CellTiter-Glo luminescent readout, NPC compound collection, primary HTS (AID 1117346;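 active = compounds that lower survival of DLD-1 colon cancer cells in the luminescence readout, no cutoff given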). As to conditions: DLD-1 viability, CellTiter-Glo luminescence; at 20 µM (top of the series).
Test [9] in a line: differential killing of epithelial or mesenchymal cells, primary screen, imaging, PC-3E GFP, TEM4-18 mCherry, co-culture (AID 1345086;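 active = compounds killing one labelled cell type while sparing the other, by normalised counts and ratio limits, not self-fluorescent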;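 as to all read-outs here: cells exposed to compound for 72 h before imaging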;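 as to red/green cell ratio (normalised): normalised mesenchymal count divided by normalised epithelial count so high means epithelial killing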). As to conditions: imaging cell counts, at 1 µM; for red/green cell ratio (normalised): actives lie on both sides.
For test [10], the system named is Aerobactin synthetase IucA (Klebsiella pneumoniae hvKP1). Put plainly: Biochemical IucA enzyme inhibition primary screen of the Spectrum library (AID 1346200; call rule not given here;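 also: 100% = wells without compound and 0% = wells lacking enzyme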). The note with it: malachite green pyrophosphate, A620, at 8 µM, stronger effect = lower value.
The nature of test [11]: survival rescue of mitochondrial mutant cells in low glucose, primary screen, MELAS cybrids, Rieske KO mouse fibroblasts, CellTiter-Glo (AID 1508586;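 active = mean z-score across replicates of 1.96 or higher in either the MELAS or the Rieske mutant cell line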;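 also: z relative to plate mean and SD of compound and empty wells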).
Test [12] has as its target NAD(+) hydrolase SARM1 (Homo sapiens) (UniProt Q6SZW1). Put plainly: SARM1 TIR NADase inhibitors, cell lysate, NAD-Glo luminescence (AID 1508614;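 active = compound whose remaining NAD level is above about 45 nM, limit read from the data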;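 also: higher remaining NAD means stronger inhibition of SARM1 NADase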). As to conditions: SAM-TIR HEK293T lysate NADase, at 1 µM, stronger effect = higher value.
For test [13], the target named is Mitogen-activated protein kinase 7 (Homo sapiens) (UniProt Q13164). The test can be described thus: ERK5 transactivation activators in reporter cells, primary screen, cell-based, HTS (AID 1508626;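 active = luciferase signal above three times the same-plate solvent-only control wells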;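 also: luciferase driven by Gal4-ERK5 fusion binding five Gal4 sites before minimal TATA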). As to conditions: HeLa Gal4-ERK5 transactivation, 18 h, at 5 µM, stronger effect = higher value.
Mitogen-activated protein kinase 7 (Homo sapiens), sequence (Q13164 whole entry, looked up, the tested form may be a part): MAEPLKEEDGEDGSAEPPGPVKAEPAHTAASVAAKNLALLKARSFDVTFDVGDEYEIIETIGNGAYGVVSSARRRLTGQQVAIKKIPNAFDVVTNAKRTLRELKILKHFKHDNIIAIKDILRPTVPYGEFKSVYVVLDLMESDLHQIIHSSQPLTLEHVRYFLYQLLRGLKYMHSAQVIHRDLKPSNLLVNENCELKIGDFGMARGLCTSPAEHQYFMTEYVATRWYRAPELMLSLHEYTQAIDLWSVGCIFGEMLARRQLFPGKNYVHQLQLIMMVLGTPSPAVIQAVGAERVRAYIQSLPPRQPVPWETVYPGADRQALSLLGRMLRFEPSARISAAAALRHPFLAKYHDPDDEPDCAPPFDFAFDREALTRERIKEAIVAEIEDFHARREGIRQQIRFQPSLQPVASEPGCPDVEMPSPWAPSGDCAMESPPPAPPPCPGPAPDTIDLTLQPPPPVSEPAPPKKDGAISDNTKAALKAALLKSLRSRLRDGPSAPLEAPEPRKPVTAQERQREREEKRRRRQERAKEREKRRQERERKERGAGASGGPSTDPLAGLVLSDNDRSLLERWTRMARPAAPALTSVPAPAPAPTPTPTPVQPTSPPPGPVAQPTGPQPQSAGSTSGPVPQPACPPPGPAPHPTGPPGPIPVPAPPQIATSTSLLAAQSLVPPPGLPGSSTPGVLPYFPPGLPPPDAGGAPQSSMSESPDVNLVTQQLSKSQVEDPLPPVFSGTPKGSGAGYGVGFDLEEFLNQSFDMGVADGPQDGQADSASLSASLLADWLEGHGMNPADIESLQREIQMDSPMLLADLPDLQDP
The nature of test [14]: viability rescue of complex I mutant cybrids, primary screen, cell-based, galactose medium, ATP luminescence (AID 1645843).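 Also: positive z means more ATP and so rescue of galactose-driven cybrid death.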 As to conditions: complex I mutant cybrid cells, 72 h, stronger effect = higher value.
Test [15] in a line: sensitizers of A549 cells to miR-34 induction, primary screen, imaging, A549 dox-inducible miR-34, nuclei and caspase counts (AID 1347080;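 active = compounds whose cell count with miR-34 switched on is under 0.7 times the count with it off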). The note with it: A549 miR-34 inducible, Hoechst nuclei count, 48 h.
The nature of test [16]: suppressors of polyQ aggregation in yeast, 75Q-TubU reporter (AID 1593). As to conditions: Yeast 75Q polyglutamine aggregation reporter.
A short description of test [17]: inhibitors of mitochondrial cytochrome c release, biochemical, purified mitochondria (AID 1603).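 Also: mouse liver mitochondria challenged with calcium chloride; signal normalized to the plate average as 100%.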 The note with it: stronger effect = lower value.
Test [18] is described as follows: inhibitors of polyQ protein aggregation (AID 1604). The note with it: polyglutamine-induced protein aggregation inhibition assay; stronger effect = higher value; tested at 2.5 µM.
A short description of test [19]: liver-stage malaria parasite growth inhibition, primary screen, cell-based, HepG2, luciferase luminescence, HepG2 viability (AID 624349; in the data active = parasite load remaining mostly below about 12%, no sharp cut-off; inactive = mostly above about 10%;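 also: 100% = mean of DMSO negative control wells on the same plate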). As to conditions: P. berghei liver stage in HepG2, luciferase luminescence, concentration not given here; parasite load remaining: stronger effect = lower value; viability: measured here: HepG2 viability without parasites.
The mark [20] stands for this setting: measured here: epithelial PC-3E GFP cell survival.
Where [21] appears, read: measured here: mesenchymal TEM4-18 mCherry cell survival.
The mark [22] stands for this setting: MELAS cybrid survival, CellTiter-Glo 48 h, stronger effect = higher value.
Setting [23] is: Rieske KO mouse fibroblast survival, CellTiter-Glo 72 h.
[24] abbreviates: measured here: relative caspase fold change +Dox/-Dox.
Where [25] appears, read: measured here: total cells with miR-34 induction, stronger effect = lower value.
Setting [26] is: measured here: total cells without miR-34 induction.

NAD(+) hydrolase SARM1 (Homo sapiens), sequence (Q6SZW1 whole entry, looked up, the tested form may be a part): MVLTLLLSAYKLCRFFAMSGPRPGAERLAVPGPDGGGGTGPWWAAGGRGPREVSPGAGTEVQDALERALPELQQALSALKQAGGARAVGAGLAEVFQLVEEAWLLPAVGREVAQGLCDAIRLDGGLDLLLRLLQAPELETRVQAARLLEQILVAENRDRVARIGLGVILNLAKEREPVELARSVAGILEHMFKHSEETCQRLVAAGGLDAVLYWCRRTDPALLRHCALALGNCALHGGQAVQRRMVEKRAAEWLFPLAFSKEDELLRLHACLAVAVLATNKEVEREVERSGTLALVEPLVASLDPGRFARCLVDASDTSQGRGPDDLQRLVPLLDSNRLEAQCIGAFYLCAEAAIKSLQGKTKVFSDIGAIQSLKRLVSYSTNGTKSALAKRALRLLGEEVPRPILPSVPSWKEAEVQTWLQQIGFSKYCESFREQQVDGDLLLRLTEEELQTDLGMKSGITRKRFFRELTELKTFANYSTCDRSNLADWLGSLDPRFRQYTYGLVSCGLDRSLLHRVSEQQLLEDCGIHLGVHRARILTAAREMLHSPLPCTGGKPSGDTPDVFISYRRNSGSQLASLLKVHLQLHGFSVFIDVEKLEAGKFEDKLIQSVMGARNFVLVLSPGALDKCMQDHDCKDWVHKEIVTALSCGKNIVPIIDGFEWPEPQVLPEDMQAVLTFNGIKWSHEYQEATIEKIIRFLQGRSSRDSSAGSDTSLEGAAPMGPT

As for `CC(C)c1cccc(C(C)C)c1O`, the nuclear beta-catenin stimulation is 1.6% (inactive) in test [1] (at 10 µM) and 2.2% in [1] (stimulation, at 2 µM). Further, the insulin secretion stimulation in test [2] is 0.6% (inactive). Further, the viability decrease in test [3] was 83.9% (active). Further, in test [4], the tube area decrease is 31% (inactive). Moreover, the GLP1 secretion stimulation in test [5] was -1.8% (inactive). The inhibition of viability in test [6] was 88.2% (active). Further, the figures for the viability decrease (inhibition) in test [7] and in [8] were 102% (active) and 100% (active), respectively. Moreover, the red/green cell ratio (normalised) in test [9] was 1.01 (inactive). Also, the normalised cell number in test [9] (setting [20]) and in [9] (setting [21]) was 1.17 throughout. Moreover, in [10], the activity remaining was 114% (inactive). For the same molecule, the z-score is 0.836 (inactive) and -0.252 (inactive) in test [11] (setting [22]); -0.371 and -1.34 in test [11] (setting [23]); 0.08 (inactive) and -0.35 (inactive) and 0.505 (inactive) in test [14]. In addition, the remaining NAD in [12] is 10 nM (inactive). For the same molecule, in [13], the luciferase signal is 40 AU (inactive).

On to `COc1cccc([C@@]2(O)CCCC[C@@H]2CN(C)C)c1`, for which the nuclear beta-catenin stimulation in test [1] (at 10 µM) is 4.3% (inactive); in test [1] (stimulation, at 2 µM) it was 1.4%. In addition, the insulin secretion stimulation in test [2] was 9.4% (inactive). Further, the viability decrease in test [3] was 34.1% (inactive). Besides, the tube area decrease in test [4] was -7.2% (inactive). Further, the GLP1 secretion stimulation in [5] is 4.9% (inactive). Besides, the inhibition of viability in [6] is 30.7% (inactive). For the same molecule, the viability decrease (inhibition) in test [7] is 75.1% (active); in test [8], 20.8% (inactive). Further, the fold change in test [15] (stronger effect = lower value) was 0.937 (inactive); in [15] (setting [24]), 0.969. Further, the cell count in test [15] (setting [25]) came out at 10100; in test [15] (setting [26]), 10700. Moreover, the z-score in [11] (setting [22]) was 0.879 (inactive) and 0.255 (inactive); in test [11] (setting [23]), 0.166 and -0.539; in test [14], 0.845 (inactive). Further, the remaining NAD in test [12] is 10 nM (inactive). For the same molecule, in test [13], the luciferase signal was 40 AU (inactive).

A word on the viability: it is a read-out of living cells in per cent, often relative to untreated cells. The molecule `CCCC(C)C1(CC)C(=O)N=C(S)NC1=O` (stereo not drawn) gave a score in [16] of 1.17. Besides, in test [17], the cytochrome c release ratio is 1.02. This molecule also showed an inhibition of aggregation in test [18] of 30.6%. Also, the parasite load remaining in test [19] was 29.3% (inactive). The viability in [19] is 123%. For the same molecule, the nuclear beta-catenin stimulation in test [1] (at 10 µM) was 0.1% (inactive); in test [1] (stimulation, at 2 µM), -0.3%. Moreover, in test [2], the insulin secretion stimulation was -0.2% (inactive). Also, the viability decrease in test [3] was -5.2% (inactive). Also, the tube area decrease in test [4] is -13.6% (inactive). Besides, in test [5], the GLP1 secretion stimulation was 0.9% (inactive). Moreover, the inhibition of viability in test [6] was -4.4% (inactive). Besides, the viability decrease (inhibition) is 95.4% (active) in [7] and 3.85% (inactive) in test [8]. Further, the red/green cell ratio (normalised) in test [9] was 1.19 (inactive). The normalised cell number in [9] (setting [20]) worked out at 1.01; in test [9] (setting [21]) it was 1.21. In test [10], the activity remaining was 91.6% (inactive). The fold change in test [15] (stronger effect = lower value) was 0.92 (inactive); in test [15] (setting [24]), 4.02. Also, the cell count in test [15] (setting [25]) was 10900; in test [15] (setting [26]) it was 11900. For the same molecule, the remaining NAD in test [12] was 10 nM (inactive). Further, the luciferase signal in test [13] is 60 AU (inactive).

`COc1ccc(C(=O)N2CCCC2=O)cc1`: the score in test [16] is 0.89. For the same molecule, the cytochrome c release ratio in [17] is 0.98. Moreover, the inhibition of aggregation in test [18] was found to be 60.5%. For the same molecule, in test [19], the parasite load remaining is 27.9% (inactive) and 46.2% (inactive). Moreover, in test [19], the viability was 90.5% and 108%. Further, the nuclear beta-catenin stimulation in test [1] (at 10 µM) was 0.6% (inactive); in [1] (stimulation, at 2 µM), 1.5%. The insulin secretion stimulation in [2] is -0.2% (inactive). In addition, the viability decrease in [3] is -7.2% (inactive). Moreover, the tube area decrease in test [4] was -6.9% (inactive). Moreover, the GLP1 secretion stimulation in [5] was -1% (inactive). Also, in [6], the inhibition of viability was -1% (inactive). Besides, the values for the viability decrease (inhibition) in test [7] and in test [8] were 8.2% (inactive) and 2.2% (inactive), respectively. Moreover, the red/green cell ratio (normalised) in test [9] is 1.03 (inactive). For the same molecule, the normalised cell number in [9] (setting [20]) was 1.3; in test [9] (setting [21]), 1.35. The activity remaining in [10] was 112% (inactive). Moreover, the z-score in test [11] (setting [22]) was 0.14 (inactive) and 0.301 (inactive) and -1.05 (inactive); in test [11] (setting [23]) it was 1 and 0.247 and -0.762; in test [14], 0.545 (inactive) and 0.9 (inactive) and 0.65 (inactive). Also, in test [12], the remaining NAD was 10 nM (inactive). Further, the luciferase signal in test [13] is 60 AU (inactive).
